Test results: PubChem BioAssay (Tox21)
Results filed as inconclusive are left out. Activity calls are given as the source filed them. Unless noted, the call rests on the fitted dose curve; in most records, active means well fitted curve in the direction sought with a large enough effect in the repeat runs; inconclusive means weak or mixed curves; inactive means no such curve, though single readings can be large; an effect the other way counts as inactive or inconclusive.

Tests used:
[1] = molecular target: Thyrotropin receptor (Homo sapiens) (UniProt P16473); experiment: qHTS assay to identify small molecule antagonists of the thyroid stimulating hormone receptor (TSHR) signaling pathway (AID 1259385; calls by dose curve; further: nearly all actives have a fitted effect of over 20% in size)
Sequence of Thyrotropin receptor (Homo sapiens) (P16473 whole entry, looked up): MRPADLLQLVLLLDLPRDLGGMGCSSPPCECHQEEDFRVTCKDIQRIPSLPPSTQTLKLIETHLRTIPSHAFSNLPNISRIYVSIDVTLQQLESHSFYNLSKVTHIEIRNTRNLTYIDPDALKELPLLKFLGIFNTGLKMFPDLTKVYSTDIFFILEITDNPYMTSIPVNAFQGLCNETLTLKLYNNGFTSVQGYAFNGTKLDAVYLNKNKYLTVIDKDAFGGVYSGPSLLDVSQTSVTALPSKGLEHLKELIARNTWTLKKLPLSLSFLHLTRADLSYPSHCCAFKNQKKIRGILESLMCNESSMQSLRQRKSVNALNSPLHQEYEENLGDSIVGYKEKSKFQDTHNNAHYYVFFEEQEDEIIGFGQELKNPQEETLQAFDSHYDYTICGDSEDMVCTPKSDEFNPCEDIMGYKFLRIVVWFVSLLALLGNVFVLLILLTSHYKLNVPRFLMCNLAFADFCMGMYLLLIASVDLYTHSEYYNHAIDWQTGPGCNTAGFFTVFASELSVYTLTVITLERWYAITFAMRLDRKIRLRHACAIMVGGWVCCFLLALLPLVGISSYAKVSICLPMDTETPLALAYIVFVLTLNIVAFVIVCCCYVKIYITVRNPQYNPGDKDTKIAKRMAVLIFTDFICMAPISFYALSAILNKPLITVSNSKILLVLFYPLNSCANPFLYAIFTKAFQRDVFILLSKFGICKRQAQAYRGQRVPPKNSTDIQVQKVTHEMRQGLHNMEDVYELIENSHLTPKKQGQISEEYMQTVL
Method in brief: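 TSHR-HEK293 cells were plated and held 18 h at 37C/5% CO2, then given compound plus Ro20-1724 and stimulated with TSH at 1.5 ng/mL final. After 30 min at room temperature, cAMP was detected with cAMP-d2/anti-cAMP-cryptate (1 h) by fluorescence.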

[2] = qHTS assay to identify small molecule agonists of the estrogen receptor alpha (ER-alpha) signaling pathway in the presence of an antagonist - cell viability counter screen (AID 1259386);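 further: series mostly up to about 92 µM; cells exposed to compounds for 22 h at 37 °C before the viability read; nearly all actives have a fitted effect of over 30% in size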
Method in brief: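 ICI-182,780 at 10.0nM final accompanies the compound titration (15 concentrations, 22hr, 37C) on VM7Luc4E2 cells. The CellTiter-Fluor fluorescence readout runs in the same wells as the luciferase assay.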

[3] = molecular target: Progesterone receptor (Homo sapiens) (UniProt P06401); experiment: qHTS assay to identify small molecule agonists of the progesterone receptor (PR) signaling pathway (AID 1346784; calls by dose curve; further: nearly all actives have a fitted effect of over 30% in size)
Sequence of Progesterone receptor (Homo sapiens) (P06401 whole entry, looked up): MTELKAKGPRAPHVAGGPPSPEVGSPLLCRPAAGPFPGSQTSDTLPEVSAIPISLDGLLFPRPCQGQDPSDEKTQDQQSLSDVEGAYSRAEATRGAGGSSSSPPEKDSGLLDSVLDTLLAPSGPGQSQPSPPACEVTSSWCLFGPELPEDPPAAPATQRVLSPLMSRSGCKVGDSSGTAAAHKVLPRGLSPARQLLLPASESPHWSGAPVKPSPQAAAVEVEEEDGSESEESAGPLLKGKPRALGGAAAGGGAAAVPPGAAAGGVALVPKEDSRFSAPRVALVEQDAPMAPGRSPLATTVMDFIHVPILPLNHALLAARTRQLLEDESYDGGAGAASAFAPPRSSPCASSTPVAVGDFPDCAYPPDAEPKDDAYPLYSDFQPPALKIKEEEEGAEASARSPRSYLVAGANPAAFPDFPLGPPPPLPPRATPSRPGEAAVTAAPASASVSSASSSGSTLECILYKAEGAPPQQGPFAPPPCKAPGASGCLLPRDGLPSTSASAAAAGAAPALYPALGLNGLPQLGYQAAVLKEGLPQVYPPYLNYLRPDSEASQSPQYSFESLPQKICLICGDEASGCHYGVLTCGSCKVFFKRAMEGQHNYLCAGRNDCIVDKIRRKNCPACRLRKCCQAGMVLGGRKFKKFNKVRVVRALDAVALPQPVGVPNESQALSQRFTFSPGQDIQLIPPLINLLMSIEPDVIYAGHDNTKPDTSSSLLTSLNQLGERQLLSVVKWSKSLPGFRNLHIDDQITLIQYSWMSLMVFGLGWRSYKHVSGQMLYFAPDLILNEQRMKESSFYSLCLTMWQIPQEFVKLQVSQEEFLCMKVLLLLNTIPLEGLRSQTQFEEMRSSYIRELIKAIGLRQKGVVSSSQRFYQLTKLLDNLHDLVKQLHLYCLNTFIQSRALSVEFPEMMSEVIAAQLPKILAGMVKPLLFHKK
Method in brief: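 The screen uses PR-UAS-bla HEK 293T cells in charcoal-stripped serum (2%). Compounds are applied for 16 hr at 37C after a 6 hr pre-incubation, and reporter activity is detected with a FRET beta-lactamase substrate after 2 hr at room temperature.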

[4] = molecular target: Progesterone receptor (Homo sapiens) (UniProt P06401); experiment: qHTS assay to identify small molecule antagonists of the progesterone receptor (PR) signaling pathway (AID 1346795; active means well fitted inhibition curve with a large enough effect in the signal ratio in the repeat runs, not every such curve was filed as active; the % refers to the signal ratio)
Method in brief: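 After 6 hr plating at 37C in 2% stripped-serum medium, PR-UAS-bla HEK293T cells got compounds, then 1 nM R5020. Sixteen hours later, LiveBLAzer substrate was applied for 2 hr at room temperature and fluorescence was recorded.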

[5] = qHTS assay to identify small molecule antagonists of the progesterone receptor (PR) signaling pathway - cell viability counter screen (AID 1346798); further: series mostly up to about 92 µM; nearly all actives have a fitted effect of over 50% in size
Method in brief: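 Viability was determined by ATP-based luminescence (CellTiter-Glo) in PR-UAS-bla HEK293T cells cultured in 2% charcoal-stripped serum and incubated 16 hr with compounds under R5020 stimulation.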

[6] = qHTS assay to identify small molecule agonists of the progesterone receptor (PR) signaling pathway - cell viability counter screen (AID 1346799; calls by dose curve; further: nearly all actives have a fitted effect of over 45% in size)
Method in brief: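 Viability was scored by ATP luminescence (CellTiter-Glo, 30 min, room temperature) in the same wells used for the reporter readout, after 16 hr compound exposure of PR-UAS-bla HEK293T cells.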

[7] = qHTS assay to identify small molecule antagonists of the TGF-beta/Smad signaling pathway - cell viability counter screen (AID 1346824); further: nearly all actives have a fitted effect of over 50% in size
Method in brief: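 SBE-bla HEK 293T cells were plated overnight at 37 C, then given compounds in DMSO plus TGF-beta1 (added as 0.25 ng/mL solution) for 5 hr. After the bla read, CellTiter-Glo was added to the same wells and luminescence read after 30 min at room temperature.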

[8] = qHTS assay to identify small molecule agonists of the TGF-beta/Smad signaling pathway - cell viability counter screen (AID 1346829); further: top concentration of the series differs between compounds; nearly all actives have a fitted effect of over 45% in size
Method in brief: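 HEK 293T SBE-bla line, 5 hr compound exposure at 37 C, multiplexed CellTiter-Glo viability read by luminescence.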

[9] = qHTS assay to identify small molecule agonists of the TGF-beta/Smad signaling pathway (AID 1346859; active means well fitted activation curve with a large enough effect in the signal ratio in the repeat runs, not every such curve was filed as active; the % refers to the signal ratio; further: series mostly up to about 77 µM)
Method in brief: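 Dual-wavelength fluorescence (460/530 nm emission) quantified beta-lactamase expression under the Smad binding element in HEK 293T cells following 5 hr compound treatment at 37 C.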

[10] = Human pregnane X receptor (PXR) small molecule agonists, qHTS cell viability counter screen (AID 1346977); further: nearly all actives have a fitted effect of over 50% in size
Method in brief: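 HepG2 cells stably carrying the PXR-Luc reporter are cultured with 5% charcoal-stripped FBS and treated with compounds for 24hr. CellTiter-Fluor is added at 23hr and fluorescence is read after 1hr.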

[11] = Caspase-3/7 induction in HepG2 cells by small molecules, qHTS assay (AID 1346978); further: nearly all actives have a fitted effect of over 15% in size
Method in brief: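 Wild-type HepG2 cells (2,000/well) were settled 5 h at 37 C, 5% CO2, then exposed to compounds in DMSO for 17 h. Caspase-3/7 activity was read by luminescence 30 min after adding Caspase-Glo 3/7 reagent at room temperature.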

[12] = Caspase-3/7 induction in CHO-K1 cells by small molecules, qHTS cell viability counter screen (AID 1346979); further: nearly all actives have a fitted effect of over 35% in size
Method in brief: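 Seeding: 1,500 CHO-K1 cells/well. Rest: 5hr, 37C. Treatment: compounds in DMSO, 16hr. Read: CellTiter-Fluor, 1hr, fluorescence.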

[13] = Caspase-3/7 induction in CHO-K1 cells by small molecules, qHTS assay (AID 1346980); further: nearly all actives have a fitted effect of over 15% in size
Method in brief: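 Wild-type cells were seeded at 1,500 per well and settled 5 hr at 37 C, 5% CO2, then exposed to DMSO-dissolved compounds for 17 hr. Caspase-Glo 3/7 reagent was added, and luminescence was read after 30min at room temperature.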

[14] = Caspase-3/7 induction in HepG2 cells by small molecules, qHTS cell viability counter screen (AID 1346981); further: series mostly up to about 92 µM; nearly all actives have a fitted effect of over 30% in size
Method in brief: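 Multiplexed with the caspase-3/7 assay: HepG2 cells, 16 hr compound treatment, CellTiter-Fluor viability detection by fluorescence.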

[15] = molecular target: Nuclear receptor subfamily 1 group I member 2 (Homo sapiens) (UniProt O75469); experiment: Human pregnane X receptor (PXR) small molecule agonists, qHTS assay (AID 1346982); further: nearly all actives have a fitted effect of over 35% in size
Sequence of Nuclear receptor subfamily 1 group I member 2 (Homo sapiens) (O75469 whole entry, looked up): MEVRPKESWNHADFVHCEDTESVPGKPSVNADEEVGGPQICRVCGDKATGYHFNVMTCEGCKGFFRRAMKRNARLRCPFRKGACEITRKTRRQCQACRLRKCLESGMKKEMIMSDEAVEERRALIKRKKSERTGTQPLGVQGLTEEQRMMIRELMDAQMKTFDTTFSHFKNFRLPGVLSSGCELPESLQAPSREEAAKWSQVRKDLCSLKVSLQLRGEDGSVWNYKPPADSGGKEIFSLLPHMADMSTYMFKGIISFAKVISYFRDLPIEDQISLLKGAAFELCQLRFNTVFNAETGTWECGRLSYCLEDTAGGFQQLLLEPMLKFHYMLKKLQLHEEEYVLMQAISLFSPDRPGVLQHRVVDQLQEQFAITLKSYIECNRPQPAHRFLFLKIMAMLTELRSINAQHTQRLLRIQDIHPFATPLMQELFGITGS
Method in brief: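 We seeded PXR-Luc HepG2 cells in assay medium containing 5% charcoal-stripped FBS, added compounds 5 hr later, incubated 24 hr, and read luminescence with ONE-Glo reagent.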

[16] = molecular target: Nuclear receptor subfamily 1 group I member 2 (Rattus norvegicus) (UniProt Q9R1A7); experiment: Rat pregnane X receptor (rPXR) activation by small molecules, qHTS assay (AID 1346983); conditions: rPXR luciferase reporter cells, One-Glo luminescence, 24 h; stronger effect = higher value; further: nearly all actives have a fitted effect of over 20% in size
Sequence of Nuclear receptor subfamily 1 group I member 2 (Rattus norvegicus) (Q9R1A7 whole entry, looked up): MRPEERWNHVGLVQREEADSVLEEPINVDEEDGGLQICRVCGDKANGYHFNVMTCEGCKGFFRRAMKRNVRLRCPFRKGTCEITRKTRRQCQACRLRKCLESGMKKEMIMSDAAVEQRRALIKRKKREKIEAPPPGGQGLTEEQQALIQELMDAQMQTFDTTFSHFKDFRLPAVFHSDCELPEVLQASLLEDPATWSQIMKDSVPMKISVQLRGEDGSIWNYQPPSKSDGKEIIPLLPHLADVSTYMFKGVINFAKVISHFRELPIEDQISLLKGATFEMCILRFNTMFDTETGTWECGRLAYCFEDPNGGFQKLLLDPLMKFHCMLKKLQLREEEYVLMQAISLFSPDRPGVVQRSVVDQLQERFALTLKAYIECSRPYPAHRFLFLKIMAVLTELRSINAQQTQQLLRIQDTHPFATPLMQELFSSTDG
Method in brief: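 Cell-based rPXR luciferase reporter assay, 2,000 cells per well, rested 5hr at 37 C before compound addition in DMSO, then 24 hr at 37 C. One-Glo reagent was added and luminescence read after 30 min at room temperature.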

[17] = molecular target: Nuclear receptor subfamily 1 group I member 2 (Homo sapiens) (UniProt O75469); experiment: CYP3A4 induction through human pregnane X receptor (PXR) by small molecules, qHTS assay (AID 1346984); further: nearly all actives have a fitted effect of over 40% in size
Method in brief: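 qHTS, concentration-response format: HepG2 DPX-2 line, PXR/CYP3A4-luc. Exposure 24 h, 37C. Substrate Luciferin-IPA 3uM final, 3 h. Detection One-Glo, 30 min RT.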

[18] = molecular target: Nuclear receptor subfamily 1 group I member 2 (Homo sapiens) (UniProt O75469); experiment: Human pregnane X receptor (PXR) activation by small molecules, qHTS assay (AID 1346985); further: nearly all actives have a fitted effect of over 40% in size
Method in brief: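 DPX-2 cells (HepG2 co-transfected with a PXR response element and a CYP3A4-promoter luciferase construct) were seeded at 2,000 per well, rested 5 hr at 37C, then exposed to DMSO-dissolved compounds for 24 hr. Activation was read as luciferase luminescence.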

[19] = molecular target: Thyrotropin-releasing hormone receptor (Homo sapiens) (UniProt P34981); experiment: qHTS assay to identify small molecule antagonists of the thyrotropin-releasing hormone receptor (TRHR) signaling pathway (AID 1346877; active means well fitted inhibition curve with a large enough effect in the repeat runs, not every such curve was filed as active; further: series mostly up to about 51 µM)
Sequence of Thyrotropin-releasing hormone receptor (Homo sapiens) (P34981 whole entry, looked up): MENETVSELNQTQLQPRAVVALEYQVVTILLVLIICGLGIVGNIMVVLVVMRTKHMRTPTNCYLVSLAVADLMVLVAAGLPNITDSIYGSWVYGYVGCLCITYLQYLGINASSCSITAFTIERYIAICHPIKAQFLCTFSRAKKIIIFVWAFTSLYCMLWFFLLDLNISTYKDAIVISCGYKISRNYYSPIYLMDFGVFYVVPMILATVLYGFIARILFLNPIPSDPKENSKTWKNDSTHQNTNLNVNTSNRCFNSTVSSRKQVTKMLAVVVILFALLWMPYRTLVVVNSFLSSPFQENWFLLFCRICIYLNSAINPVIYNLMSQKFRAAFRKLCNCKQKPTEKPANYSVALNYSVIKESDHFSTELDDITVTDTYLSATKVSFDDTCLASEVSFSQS
Method in brief: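 Screening used HEK293 cells engineered with TRHR, with a brief 5 min room-temperature compound exposure preceding addition of TRH to 1 nM. The read-out was kinetic calcium-dye fluorescence, concentration-response from 15 doses in triplicate.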

[20] = molecular target: Thyrotropin-releasing hormone receptor (Homo sapiens) (UniProt P34981); experiment: qHTS assay to identify small molecule agonists of the thyrotropin-releasing hormone receptor (TRHR) signaling pathway (AID 1346891; calls by dose curve;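 further: HEK293 cells expressing TRHR with calcium dye readout; series mostly up to about 58 µM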)
Method in brief: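 Kinetic fluorescence (3 min, 1 s intervals) reported intracellular calcium after compound transfer onto TRHR-Hek293 cells pre-loaded with dye for 2 h at 37 °C.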
On the % scale 0 is the no-effect control and ±100 the full control effect.

C[C@](N)(Cc1ccc(O)cc1)C(=O)O
inactive: activity change, negative = inhibition [1] 1.98% [at 8.39 µM] | activity change, negative = cytotoxicity [2] 3.17% [at 8.39 µM] | activation [3] -0.125% [at 8.39 µM] | activity change, negative = inhibition [4] 12.2% [at 8.39 µM] | activity change, negative = cytotoxicity [5] 2.75% [at 8.39 µM] | activity change, negative = cytotoxicity [6] 2.57% [at 8.39 µM] | viability change, negative = cytotoxic [7] 15.7% [at 6.97 µM] | activity change, negative = cytotoxicity [8] 0.568% [at 6.97 µM] | activation [9] 2.67% [at 6.97 µM] | activity change, negative = cytotoxicity [10] -1.21% [at 8.39 µM] | caspase activation [11] -1.17% [at 8.39 µM] | activity change, negative = cytotoxicity [12] -0.609% [at 8.39 µM] | caspase-3/7 activation [13] 0.841% [at 8.39 µM] | activity change, negative = cytotoxicity [14] -1.6% [at 8.39 µM] | activation [15] -9.59% [at 8.39 µM] | max activation [16] 0.627% | Potency [17] | Potency [18]

CC(=O)Nc1ccc(S(N)(=O)=O)cc1
inactive: Potency [1] | Potency [2] | Potency [3] | Potency [4] | Potency [5] | Potency [6] | outcome [8] | outcome [9] | outcome [19] | outcome [20] | Potency [10] | Potency [11] | Potency [12] | outcome [13] | Potency [14] | Potency [15]

Cc1cccn2c(=O)c(-c3nnn[nH]3)cnc12
inactive: activity change, negative = inhibition [1] -4.29% [at 19 µM] | activity change, negative = cytotoxicity [2] 5.01% [at 19 µM] | activation [3] 2.07% [at 19 µM] | Potency [4] | Potency [5] | activity change, negative = cytotoxicity [6] 11.1% [at 19 µM] | viability change, negative = cytotoxic [7] 3.02% [at 15.8 µM] | activity change, negative = cytotoxicity [8] 2.08% [at 15.8 µM] | activation [9] -4.24% [at 15.8 µM] | activity change, negative = cytotoxicity [10] -2.85% [at 19 µM] | caspase activation [11] -1.09% [at 19 µM] | Potency [12] | caspase-3/7 activation [13] -1.17% [at 19 µM] | activity change, negative = cytotoxicity [14] -1.23% [at 19 µM] | activation [15] -6.8% [at 19 µM] | max activation [16] -7.7% | Potency [17] | Potency [18]

CCCCCSCCCCC
inactive: Potency [1] | Potency [2] | Potency [3] | Potency [4] | Potency [5] | Potency [6] | Potency [7] | outcome [8] | outcome [9] | Potency [10] | Potency [11] | Potency [12] | outcome [13] | Potency [14] | Potency [15]

COCCc1ccc(OCC(O)CNC(C)C)cc1 (stereo not drawn)
inactive: Potency [1] | Potency [2] | Potency [3] | Potency [4] | Potency [5] | Potency [6] | Potency [7] | outcome [8] | outcome [9] | Potency [10] | Potency [12] | outcome [13] | Potency [14] | max activation [16] -0.133%

O=C(O)COc1nn(Cc2ccccc2)c2ccccc12
inactive: Potency [1] | Potency [2] | Potency [3] | Potency [4] | Potency [5] | Potency [6] | Potency [7] | outcome [8] | outcome [19] | outcome [20] | Potency [10] | Potency [11] | outcome [13] | Potency [14] | Potency [15] | max activation [16] -0.954% | Potency [17] | Potency [18]

O=C(O)Cc1ccc(CCNS(=O)(=O)c2ccc(Cl)cc2)cc1
inactive: Potency [1] | Potency [2] | Potency [3] | Potency [4] | Potency [5] | Potency [6] | Potency [7] | outcome [8] | outcome [9] | outcome [19] | outcome [20] | Potency [11] | Potency [12] | outcome [13] | Potency [14] | Potency [15] | max activation [16] -10% | Potency [17] | Potency [18]
